Laboratory results as given in PubChem BioAssay (EPA / NIEHS).
Values joined by “and” are separate entries in the source; they are usually repeats but may differ in a detail not shown here. Identical values can stand only once. Records with an inconclusive call do not appear. Where a structure was tested more than once in an assay, its records may differ in their call. Active and inactive are the calls of the source. The calls were made as follows, unless noted: active = hit-call score of the fitted dose curve at least 0.9, where 1 is the maximum; inactive = score below 0.9.

Legend:
[1] = ATG_PBREM_CIS: Attagene CIS-FACTORIAL HepG2 Assay for human Phenobarbital-responsive Enhancer Module (PBREM) (AID 2282955); conditions: HepG2 PBREM cis-reporter, Attagene multiplexed transcription; actives raise or lower the signal
Procedure, shortened: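 Endogenous transcription factors in human liver HepG2 cells drive a PBREM cis-element reporter, whose transcript level after 24 h treatment is quantified by RT-PCR with capillary electrophoresis; activity fitted in both directions against DMSO.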

[2] = ATG_PXRE_CIS: Attagene CIS-FACTORIAL HepG2 Assay for human Pregnane X Receptor Element (PXRE) (AID 2282957); conditions: HepG2 Attagene CIS-FACTORIAL PXRE reporter, mRNA; actives raise or lower the signal
Procedure, shortened: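 Transiently transfected HepG2 cells were dosed and incubated for 24 h. RNA was then isolated, DNase-treated, reverse-transcribed and reporter sequences amplified. Labeled, HpaI-digested fragments were quantified by capillary electrophoresis against DMSO.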

[3] = ATG_PPRE_CIS: Attagene CIS-FACTORIAL HepG2 Assay for human Peroxisome Proliferator-activated Response Element (PPRE) (AID 2282958); conditions: HepG2 PPRE cis-element reporter, Attagene transcription factor profiling; actives raise or lower the signal
Procedure, shortened: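 HepG2, transient MRTU transfection (cis promoter elements, endogenous TFs). 24 h dosing. RNA → oligo(dT) RT → PCR → 6-FAM primer extension → HpaI digest → CE. Bidirectional fit vs DMSO.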

[4] = ATG_RORE_CIS: Attagene CIS-FACTORIAL HepG2 Assay for human RAR-related Orphan Receptor Element (RORE) (AID 2282959); conditions: HepG2 Attagene cis-factorial RORE reporter, mRNA; actives raise or lower the signal
Procedure, shortened: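 Transient MRTU transfection of human HepG2 liver cells (FuGene 6); 24 h compound exposure; TriZol RNA, oligo(dT) RT, PCR, FAM labeling, HpaI cut, CE fragment analysis. DMSO = negative control/baseline.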

[5] = ATG_Sox_CIS: Attagene CIS-FACTORIAL HepG2 Assay for human SRY-box transcription factor (SOX) (AID 2282960); conditions: HepG2 Attagene cis-factorial SOX reporter, mRNA; actives raise or lower the signal
Procedure, shortened: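 Endogenous factor activity in human liver HepG2 cells carrying transfected cis-regulated reporter units. RNA taken 24 h post-dose, reverse-transcribed, PCR-amplified and sized by capillary electrophoresis. Gain or loss of signal fitted relative to DMSO.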

[6] = molecular target: Transcription factor Sp1 (Homo sapiens) (UniProt P08047); assay: ATG_Sp1_CIS: Attagene CIS-FACTORIAL HepG2 Assay for human Specificity Protein 1 (Sp1) (AID 2282961); conditions: HepG2 Sp1 cis-reporter transcription, actives raise or lower the signal
Sequence of Transcription factor Sp1 (Homo sapiens) (P08047 whole entry, looked up): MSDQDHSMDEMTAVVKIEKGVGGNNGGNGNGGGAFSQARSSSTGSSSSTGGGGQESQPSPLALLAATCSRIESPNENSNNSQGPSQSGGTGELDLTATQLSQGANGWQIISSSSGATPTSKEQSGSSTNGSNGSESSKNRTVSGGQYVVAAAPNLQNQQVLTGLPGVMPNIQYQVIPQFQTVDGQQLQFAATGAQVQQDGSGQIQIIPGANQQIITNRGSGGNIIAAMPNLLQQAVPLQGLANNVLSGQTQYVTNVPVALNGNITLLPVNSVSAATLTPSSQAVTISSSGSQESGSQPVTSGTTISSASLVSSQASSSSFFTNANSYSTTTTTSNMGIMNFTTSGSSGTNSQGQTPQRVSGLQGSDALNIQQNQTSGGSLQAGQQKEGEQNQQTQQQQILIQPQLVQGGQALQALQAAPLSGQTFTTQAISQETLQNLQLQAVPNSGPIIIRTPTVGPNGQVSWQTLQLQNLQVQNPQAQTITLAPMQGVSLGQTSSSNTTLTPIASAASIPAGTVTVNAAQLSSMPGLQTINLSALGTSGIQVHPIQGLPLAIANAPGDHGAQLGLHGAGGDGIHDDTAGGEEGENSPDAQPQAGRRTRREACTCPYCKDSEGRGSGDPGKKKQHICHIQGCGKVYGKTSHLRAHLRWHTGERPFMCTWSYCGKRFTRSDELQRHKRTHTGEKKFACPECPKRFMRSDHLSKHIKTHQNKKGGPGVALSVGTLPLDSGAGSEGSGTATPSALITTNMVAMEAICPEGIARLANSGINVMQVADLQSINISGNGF
Procedure, shortened: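 Transient MRTU-transfected HepG2, 24 h compound exposure. Total RNA → oligo(dT) RT → PCR of reporter → 6-FAM primer extension → HpaI digest → CE. Endpoint fitted both directions vs DMSO.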

[7] = ATG_SREBP_CIS: Attagene CIS-FACTORIAL HepG2 Assay for human Sterol Regulatory Element Binding (SREBP) (AID 2282962); conditions: HepG2 Attagene cis-factorial SREBP reporter, mRNA; actives raise or lower the signal
Procedure, shortened: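 Transfected HepG2 (cis-regulated reporter library, endogenous TFs) → compound 24 h → total RNA → oligo(dT) RT → reporter-specific PCR → FAM primer extension, HpaI cut → CE fluorescence. Fit bidirectional vs DMSO.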

[8] = molecular target: Signal transducer and activator of transcription 3 (Homo sapiens) (UniProt P40763); assay: ATG_STAT3_CIS: Attagene CIS-FACTORIAL HepG2 Assay for human Signal Transducer and Activator of Transcription 3 (STAT3) (AID 2282963); conditions: HepG2, Attagene cis-factorial STAT3 reporter transcription; actives raise or lower the signal
Sequence of Signal transducer and activator of transcription 3 (Homo sapiens) (P40763 whole entry, looked up): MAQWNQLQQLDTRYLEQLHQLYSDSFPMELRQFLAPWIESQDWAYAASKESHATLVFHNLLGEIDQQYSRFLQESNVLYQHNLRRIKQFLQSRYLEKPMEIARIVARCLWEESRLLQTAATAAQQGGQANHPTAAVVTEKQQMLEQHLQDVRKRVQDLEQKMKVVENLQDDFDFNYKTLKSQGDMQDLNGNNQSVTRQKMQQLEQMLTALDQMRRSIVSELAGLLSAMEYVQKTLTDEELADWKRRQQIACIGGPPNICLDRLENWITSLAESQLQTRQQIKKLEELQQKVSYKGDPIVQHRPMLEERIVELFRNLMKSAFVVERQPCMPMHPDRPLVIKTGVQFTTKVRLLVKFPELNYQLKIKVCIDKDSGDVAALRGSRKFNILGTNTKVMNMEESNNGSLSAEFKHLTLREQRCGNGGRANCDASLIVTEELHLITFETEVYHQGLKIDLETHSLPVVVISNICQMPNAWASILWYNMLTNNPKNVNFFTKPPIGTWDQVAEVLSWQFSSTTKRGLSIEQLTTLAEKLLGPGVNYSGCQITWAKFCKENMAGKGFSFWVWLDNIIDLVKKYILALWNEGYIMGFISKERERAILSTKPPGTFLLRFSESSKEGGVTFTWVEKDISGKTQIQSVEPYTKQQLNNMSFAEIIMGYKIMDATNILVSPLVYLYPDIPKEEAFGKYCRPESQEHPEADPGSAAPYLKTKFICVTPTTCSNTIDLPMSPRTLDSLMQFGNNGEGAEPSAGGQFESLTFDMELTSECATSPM
Procedure, shortened: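 HepG2 cells transiently transfected with multiple cis-element-driven reporter units report endogenous transcription factor activity. After 24 h compound exposure, reporter mRNA is measured by RT-PCR, 6-FAM labelling, HpaI digestion and capillary electrophoresis. Fitted bidirectionally versus DMSO.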

[9] = ATG_TA_CIS: Attagene CIS-FACTORIAL HepG2 Assay for human TA Basal Promoter (AID 2282964); conditions: HepG2 Attagene CIS-factorial TA basal promoter reporter; actives raise or lower the signal
Procedure, shortened: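 Transient MRTU transfection of HepG2 preceded 24 h compound exposure. Reporter mRNA levels were then read by RT-PCR with capillary electrophoresis, and this background-control endpoint was fitted bidirectionally to DMSO.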

[10] = ATG_TCF_b_cat_CIS: Attagene CIS-FACTORIAL HepG2 Assay for human T-Cell-Factor with beta-catenin (TCF/b-cat) (AID 2282965); conditions: HepG2 TCF/beta-catenin cis-reporter transcription, actives raise or lower the signal
Procedure, shortened: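 HepG2 cells transiently transfected with cis-promoter-driven multiplexed reporter units; reporter mRNA measured 24 h after dosing by RT-PCR, FAM labelling, HpaI digestion and capillary electrophoresis. Bidirectional fitting relative to DMSO baseline.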

[11] = ATG_TAL_CIS: Attagene CIS-FACTORIAL HepG2 Assay for human TAL Basal Promoter (AID 2282966); conditions: HepG2 Attagene cis-factorial TAL promoter reporter; actives raise or lower the signal;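 also: background control endpoint measuring basal TAL promoter reporter mRNA not a specific factor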
Procedure, shortened: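 Readout: reporter mRNA, fluorescence by CE. System: HepG2, transient multi-reporter transfection, endogenous TF activity. Exposure: 24 h. Analysis: bidirectional, DMSO-normalized; background control.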

[12] = ATG_TGFb_CIS: Attagene CIS-FACTORIAL HepG2 Assay for human Transforming Growth Factor (TGF) (AID 2282967); conditions: HepG2 Attagene CIS TGFb reporter, mRNA transcription; actives raise or lower the signal
Procedure, shortened: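 After a 24-hour incubation with compound, transfected HepG2 cells were lysed for RNA; reporter cDNA was amplified, fluorescently end-labeled and separated by CE. DMSO served as baseline for bidirectional fits.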

[13] = molecular target: Nuclear receptor subfamily 1 group I member 3 (Homo sapiens) (UniProt Q14994); assay: ATG_CAR_TRANS: Attagene TRANS-FACTORIAL HepG2 Assay for human Constitutive Androstane Receptor (CAR) (AID 2282969; active = hit-call score of the fitted dose curve at least 0.9, where 1 is the maximum;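 also: activators raise reporter mRNA above DMSO so AC50 marks induction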); conditions: HepG2 Attagene TRANS-FACTORIAL CAR reporter
Sequence of Nuclear receptor subfamily 1 group I member 3 (Homo sapiens) (Q14994 whole entry, looked up, the tested form may be a part): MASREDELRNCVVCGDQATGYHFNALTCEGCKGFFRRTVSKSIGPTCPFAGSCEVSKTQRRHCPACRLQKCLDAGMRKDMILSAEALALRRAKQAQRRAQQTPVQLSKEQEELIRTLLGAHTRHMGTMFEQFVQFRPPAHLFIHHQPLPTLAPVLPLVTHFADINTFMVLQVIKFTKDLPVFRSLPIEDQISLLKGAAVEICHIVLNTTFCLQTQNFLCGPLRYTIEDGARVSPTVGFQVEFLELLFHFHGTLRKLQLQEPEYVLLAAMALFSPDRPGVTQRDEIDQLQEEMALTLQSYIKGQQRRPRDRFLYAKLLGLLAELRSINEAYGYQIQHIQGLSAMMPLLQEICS
Procedure, shortened: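 HepG2 cells transiently transfected with GAL4-UAS reporter units; TRANS format reads activity of exogenous chimeric NR-Gal4 protein. After 24 h dosing, reporter mRNA quantified by RT-PCR, 6-FAM labelling and capillary electrophoresis; gain of signal fitted against DMSO.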

[14] = molecular target: Estrogen receptor (Homo sapiens) (UniProt P03372); assay: ATG_ERa_TRANS: Attagene TRANS-FACTORIAL HepG2 Assay for human Estrogen Receptor alpha (ERa) (AID 2282970; active = hit-call score of the fitted dose curve at least 0.9, where 1 is the maximum); conditions: HepG2 Attagene TRANS ERa GAL4 reporter, mRNA
Sequence of Estrogen receptor (Homo sapiens) (P03372 whole entry, looked up, the tested form may be a part): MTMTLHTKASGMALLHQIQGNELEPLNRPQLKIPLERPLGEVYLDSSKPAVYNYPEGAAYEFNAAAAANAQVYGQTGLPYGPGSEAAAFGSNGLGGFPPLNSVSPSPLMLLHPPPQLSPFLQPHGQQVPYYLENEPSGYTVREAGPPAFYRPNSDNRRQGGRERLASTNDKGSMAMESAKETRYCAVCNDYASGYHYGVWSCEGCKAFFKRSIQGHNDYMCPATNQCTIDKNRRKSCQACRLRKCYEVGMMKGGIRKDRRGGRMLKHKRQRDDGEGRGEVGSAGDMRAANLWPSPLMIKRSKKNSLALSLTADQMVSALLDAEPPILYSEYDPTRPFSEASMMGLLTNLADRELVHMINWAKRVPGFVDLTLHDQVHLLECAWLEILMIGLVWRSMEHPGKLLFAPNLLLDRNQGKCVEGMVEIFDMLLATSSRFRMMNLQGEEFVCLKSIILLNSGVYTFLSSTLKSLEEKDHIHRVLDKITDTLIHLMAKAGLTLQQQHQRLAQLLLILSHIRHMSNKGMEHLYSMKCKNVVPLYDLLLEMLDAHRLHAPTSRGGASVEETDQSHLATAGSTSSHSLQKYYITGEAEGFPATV
Procedure, shortened: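 Transactivation via ERa-Gal4 chimera in HepG2; 24 hour incubation; reporter mRNA detected by fluorescence RT-PCR and capillary electrophoresis.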

[15] = molecular target: X-box-binding protein 1 (Homo sapiens) (UniProt P17861); assay: ATG_Xbp1_CIS: Attagene CIS-FACTORIAL HepG2 Assay for human X-box Binding Protein 1 (XBP1) (AID 2282972); conditions: HepG2 XBP1 cis-element reporter, Attagene multiplex; actives raise or lower the signal
Sequence of X-box-binding protein 1 (Homo sapiens) (P17861 whole entry, looked up): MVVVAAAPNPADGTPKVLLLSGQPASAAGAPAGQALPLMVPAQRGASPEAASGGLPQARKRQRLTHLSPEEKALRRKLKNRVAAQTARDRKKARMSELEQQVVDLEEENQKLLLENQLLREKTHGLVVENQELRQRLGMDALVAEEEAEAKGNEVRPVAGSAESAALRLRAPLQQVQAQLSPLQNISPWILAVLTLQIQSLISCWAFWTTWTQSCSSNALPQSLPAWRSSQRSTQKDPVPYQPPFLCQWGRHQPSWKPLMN
Procedure, shortened: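 HepG2, transient MRTU transfection (cis-promoter driven), 24 h compound exposure. Total RNA → oligo(dT) RT → PCR → 6-FAM labeling → HpaI cut → CE. Bidirectional fit vs DMSO.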

[16] = ATG_M_19_TRANS: Attagene TRANS-FACTORIAL HepG2 Assay for M19 Transcription Factor (Internal Marker) (AID 2282974; active = hit-call score of the fitted dose curve at least 0.9, where 1 is the maximum); conditions: HepG2 Attagene TRANS-FACTORIAL M19 internal marker reporter
Procedure, shortened: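 Fluorescence of 6-FAM-labelled reporter cDNA fragments, separated by capillary electrophoresis, served as the readout. These derived from HepG2 cells carrying transfected GAL4-UAS reporter units after 24 h dosing, with DMSO as negative control.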

[17] = ATG_VDRE_CIS: Attagene CIS-FACTORIAL HepG2 Assay for human Vitamin D Receptor Element (VDRE) (AID 2282968); conditions: HepG2 VDRE cis-reporter transcription, actives raise or lower the signal
Procedure, shortened: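 Transiently transfected HepG2 cells carrying cis-regulated reporter transcription units were exposed for 24 h. Reporter mRNA was measured by RT-PCR with fluorescent labelling and capillary electrophoresis, and fitted in both directions against DMSO.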

[18] = ATG_GAL4_TRANS: Attagene TRANS-FACTORIAL HepG2 Assay for GAL4 (Internal Marker) (AID 2282976; active = hit-call score of the fitted dose curve at least 0.9, where 1 is the maximum); conditions: HepG2 Attagene TRANS GAL4 internal marker reporter
Procedure, shortened: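 Fluorescence from capillary electrophoresis of labelled RT-PCR products quantifies reporter mRNA induction after 24 h dosing of HepG2 cells carrying transfected GAL4-UAS reporter transcription units. Vehicle DMSO serves as baseline.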

[19] = molecular target: Glucocorticoid receptor (Homo sapiens) (UniProt P04150); assay: ATG_GR_TRANS: Attagene TRANS-FACTORIAL HepG2 Assay for human Glucocorticoid Receptor (GR) (AID 2282978; active = hit-call score of the fitted dose curve at least 0.9, where 1 is the maximum;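 also: activators score as hits since higher reporter transcript over DMSO is fitted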); conditions: HepG2 Attagene TRANS GR reporter, mRNA transcription
Sequence of Glucocorticoid receptor (Homo sapiens) (P04150 whole entry, looked up, the tested form may be a part): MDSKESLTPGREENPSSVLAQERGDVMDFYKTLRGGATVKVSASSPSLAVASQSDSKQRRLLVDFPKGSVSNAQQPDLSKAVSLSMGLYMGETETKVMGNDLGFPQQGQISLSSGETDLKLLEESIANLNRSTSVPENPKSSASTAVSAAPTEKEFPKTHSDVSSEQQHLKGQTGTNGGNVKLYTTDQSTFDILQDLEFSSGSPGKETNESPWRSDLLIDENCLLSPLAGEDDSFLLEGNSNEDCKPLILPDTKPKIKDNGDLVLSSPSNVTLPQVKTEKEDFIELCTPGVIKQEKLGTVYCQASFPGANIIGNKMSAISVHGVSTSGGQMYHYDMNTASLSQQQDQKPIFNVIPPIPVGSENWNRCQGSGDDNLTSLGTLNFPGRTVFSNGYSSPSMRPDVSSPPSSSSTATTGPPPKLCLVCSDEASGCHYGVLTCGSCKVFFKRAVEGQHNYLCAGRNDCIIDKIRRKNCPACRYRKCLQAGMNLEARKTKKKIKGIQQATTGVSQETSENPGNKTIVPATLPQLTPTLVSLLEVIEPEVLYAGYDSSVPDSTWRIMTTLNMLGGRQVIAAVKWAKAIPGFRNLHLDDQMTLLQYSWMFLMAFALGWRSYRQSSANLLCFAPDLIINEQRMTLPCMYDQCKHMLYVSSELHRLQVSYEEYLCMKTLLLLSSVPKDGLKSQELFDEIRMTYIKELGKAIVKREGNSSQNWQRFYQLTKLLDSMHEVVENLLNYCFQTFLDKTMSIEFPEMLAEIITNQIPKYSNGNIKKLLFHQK
Procedure, shortened: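 Fluorescent capillary-electrophoresis quantitation of reporter mRNA is the readout, taken 24 h after dosing human HepG2 cells carrying transiently transfected GAL4-UAS reporter units activated by chimeric NR-GAL4 fusions; activity scored as induction over DMSO.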

[20] = molecular target: Paired box protein Pax-6 (Homo sapiens) (UniProt P26367); assay: ATG_Pax6_CIS: Attagene CIS-FACTORIAL HepG2 Assay for human Paired Box 6 (PAX6) (AID 2282956); conditions: HepG2 CIS-FACTORIAL PAX6 reporter transcription, RNA readout; actives raise or lower the signal
Sequence of Paired box protein Pax-6 (Homo sapiens) (P26367 whole entry, looked up): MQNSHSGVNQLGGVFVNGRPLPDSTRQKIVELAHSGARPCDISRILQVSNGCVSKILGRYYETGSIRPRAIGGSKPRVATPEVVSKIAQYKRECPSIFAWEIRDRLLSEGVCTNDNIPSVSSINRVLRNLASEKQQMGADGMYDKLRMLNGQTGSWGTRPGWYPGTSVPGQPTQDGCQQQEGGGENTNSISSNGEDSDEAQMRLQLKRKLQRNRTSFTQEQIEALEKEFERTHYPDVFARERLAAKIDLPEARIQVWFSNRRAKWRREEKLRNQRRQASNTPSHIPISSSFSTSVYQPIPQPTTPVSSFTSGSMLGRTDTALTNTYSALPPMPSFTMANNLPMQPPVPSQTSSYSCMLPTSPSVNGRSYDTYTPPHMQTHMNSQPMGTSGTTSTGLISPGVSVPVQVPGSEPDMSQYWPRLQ
Procedure, shortened: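 Transient MRTU transfection of HepG2 → compound exposure 24 h → TriZol RNA, oligo(dT) RT → PCR, 6-FAM primer extension, HpaI cut → capillary electrophoresis; activity fitted both directions against DMSO.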

Measured: AC50

CS/C(C)=N/OC(=O)N(C)SN(C)C(=O)O/N=C(\C)SC
not listed: [17] | [18] | [19] | [20]
inactive: all other assays above

COc1ccc(C(c2ccc(OC)cc2)C(Cl)(Cl)Cl)cc1
inactive: [1] | [2] | [3] | [4] | [6] | [7] | [9] | [10] | [11] | [12] | [17] | [13] | [15] | [16] | [18] | [19]
active: [2] 4.17 µM [middle of 4 runs] | [6] 24.4 µM and 38.1 µM | [17] 4.94 µM and 16.3 µM and 11.9 µM | [15] 28.3 µM

CNC(=S)S
active: [2] 80 µM | [10] 168 µM
inactive: [1] | [20] | [2] | [6] | [7] | [9] | [10] | [11] | [12] | [17] | [13] | [15] | [19]

CCCCNC(=O)OCC#CI
active: [1] 25.9 µM | [2] 48.6 µM and 1.56 µM and 1.73 µM | [3] 26.3 µM | [4] 27.3 µM | [6] 31.9 µM | [9] 27.7 µM | [10] 26.8 µM | [12] 25.4 µM | [17] 37 µM | [15] 45.5 µM
inactive: [1] | [3] | [4] | [6] | [7] | [9] | [10] | [11] | [12] | [17] | [13] | [15] | [19]

COc1nc(C)nc(NC(=O)NS(=O)(=O)c2ccccc2CCC(F)(F)F)n1
active: [2] 18.9 µM and 50 µM and 33.4 µM
not listed: [5] | [18]
inactive: all other assays above

CNC(=O)ON=CC(C)(C)SC
not listed: [8] | [13] | [14] | [17]
inactive: all other assays above

Cc1cc(Cl)ccc1OCC(=O)O
not listed: [3] | [8] | [14]
inactive: all other assays above

CCCCC(CC)COC(=O)c1ccccc1C(=O)OCC(CC)CCCC (stereo not given)
active: [2] 9.84 µM | [3] 17.5 µM
not listed: [5] | [8] | [14] | [18]
inactive: all other assays above

COc1nc(NC(C)C)nc(NC(C)C)n1
active: [2] 18.6 µM | [4] 30.5 µM
inactive: [1] | [2] | [3] | [4] | [6] | [7] | [8] | [9] | [10] | [11] | [12] | [17] | [15] | [16] | [19]

OC(c1ccc(Cl)cc1)(c1cncnc1)c1ccccc1Cl (stereo not given)
inactive: [1] | [2] | [3] | [4] | [5] | [6] | [7] | [9] | [10] | [11] | [12] | [17] | [13] | [15] | [16] | [18] | [19]
active: [2] 2.17 µM | [6] 12.6 µM | [17] 50 µM

COC(=O)C=C(C)OP(=O)(OC)OC
not listed: [5] | [14] | [18]
inactive: all other assays above

CCCCOC(=O)c1ccccc1C(=O)OCCCC
active: [1] 27.5 µM and 67 µM and 50 µM | [2] 27.4 µM [middle of 5 runs] | [4] 29 µM and 50 µM | [7] 75.8 µM | [9] 39.8 µM | [12] 65.8 µM
inactive: [1] | [4] | [6] | [7] | [9] | [10] | [11] | [12] | [17] | [13] | [15] | [16] | [18] | [19]
